High-throughput results (PubChem BioAssay)
IL1B secr inh = blocks inflammasome-driven IL-1 beta release. hit rate 4.7% among 360,000. AID 743279. activity change, % at 57.5 µM. THP-1 LPS/ATP IL-1B secretion, AlphaLISA, 16 h; hits give low values; in the data active means activity change below about -50%; inconclusive means mostly about -30% to -49%
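Secreted IL-1B measured by AlphaLISA bead assay after 16 h compound exposure of THP-1 cells; compounds (final up to 57.5 uM) added 1 h before LPS (250 ng/mL) and ATP (1.25 mM) stimulation; lower signal means less secretion.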
TDP1 cell noCPT = qHTS for Inhibitors of human tyrosyl-DNA phosphodiesterase 1 (TDP1): qHTS in cells in absence of CPT | AID 686978, 2013 | Potency, µM (highest dose often 46.2 µM), actives largely listed as inhibitors | hit rate 15% among 420,000 | DT40 Tdp1-/- hTDP1 cells, no CPT, ATP luminescence, 48 h; further: nearly all actives have a fitted effect of over 55% in size
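No-CPT arm: Tdp1-/-;hTDP1 DT40 cells (400/well) plus compounds, incubated ≥48 hr at 37 °C. Readout CellTiter-Glo luminescence.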
TGFb SMAD3 inh = TGF-b pathway inhibition; HepG2 CAGA-GFP TGF-b/SMAD3 reporter, GFP fluorescence, 18 h; TGF-beta stimulated, 500 pg/mL final; Potency, µM (titrated, usually from 46.1 µM), hits mostly inhibitors; hit rate 1.2% among 410,000; further: nearly all actives have a fitted effect of over 65% in size
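Using HEPG2 CAGA-GFP reporter cells at 1000 cells/well, we pinned test compounds, stimulated with recombinant TGF-beta (500 pg/mL final) and measured total well GFP after 18 h.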
TDP1 inh = inhibitors of human tyrosyl-DNA phosphodiesterase TDP1; Q9NUW8; recombinant TDP1, AlphaScreen DNA substrate cleavage; Potency, µM (highest dose often 130 µM), usual class: inhibitors; hit rate 0.28% among 350,000; AID 485290; further: nearly all actives have a fitted effect of over 40% in size
Target sequence (Q9NUW8 whole entry, looked up): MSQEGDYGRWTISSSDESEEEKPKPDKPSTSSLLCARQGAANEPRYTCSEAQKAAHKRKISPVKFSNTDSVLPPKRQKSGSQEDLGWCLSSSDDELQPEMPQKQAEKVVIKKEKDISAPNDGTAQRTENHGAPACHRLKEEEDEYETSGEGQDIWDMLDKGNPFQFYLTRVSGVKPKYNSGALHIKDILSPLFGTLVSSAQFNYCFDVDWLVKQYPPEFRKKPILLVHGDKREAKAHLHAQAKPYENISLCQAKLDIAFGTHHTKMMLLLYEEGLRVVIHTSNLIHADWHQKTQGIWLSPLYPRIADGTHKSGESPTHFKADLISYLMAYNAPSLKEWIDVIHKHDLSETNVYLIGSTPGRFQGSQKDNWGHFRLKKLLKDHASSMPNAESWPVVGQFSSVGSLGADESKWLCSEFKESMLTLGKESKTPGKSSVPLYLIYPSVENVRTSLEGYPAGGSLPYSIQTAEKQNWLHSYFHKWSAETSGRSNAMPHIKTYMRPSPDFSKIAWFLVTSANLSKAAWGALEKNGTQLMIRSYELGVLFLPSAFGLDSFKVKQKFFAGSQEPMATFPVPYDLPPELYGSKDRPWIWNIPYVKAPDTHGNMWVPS
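Enzyme-compound mixtures sat 15 min at room temperature, followed by a 5 min reaction with 15 nM final substrate and 10 min with AlphaScreen beads. Recombinant human Tdp1 was used at 1 nM final.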
HepG2 viability = kills HepG2 cells in TGF-b inhibitor counter-screen | hit rate 0.76% among 410,000 | AID 588856 | HepG2 CAGA-GFP viability, ATP luminescence, 18 h | Potency, µM (titrated, usually from 46.1 µM), hits mostly cytotoxic
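HepG2 CAGA-GFP cells (1000/well, DMEM with 1% FBS) received compound, then TGF-beta at 500 pg/mL final, and were incubated 18 hours at 37 degrees C. Viability was read by CellTiter-Glo luminescence. Media-only wells were set as complete cell-killing and DMSO as no toxicity.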
TDP1 cell CPT = DT40-hTDP1 cell growth loss with CPT; chicken DT40 Tdp1-/-;hTDP1 cells + 20 nM CPT, ATP luminescence, 48 h; Potency, µM (highest dose often 46.2 µM), usual class: inhibitors; hit rate 12% among 420,000; AID 686979; further: nearly all actives have a fitted effect of over 55% in size
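Chicken DT40 Tdp1-/- cells stably complemented with human TDP1 were seeded at 400 cells/well in medium containing 20 nM camptothecin, exposed to pin-transferred compounds, and grown at 37 °C for at least 48 hr. Viability was read as ATP luminescence.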
Numbers stand for hits; i = inactive; ? = inconclusive; nt = no result shown; ! = not confirmed by another sample; [ ] = dose if it differs, or a comment. Rows were chosen to be rich in hits. Some 18% of all compounds tested hit in one or more screens of this group. Unless noted, the call rests on the fitted dose curve; in most records, active means well fitted curve in the direction sought with a large enough effect; inconclusive means small, poorly fitted or top-dose-only effect, or another doubt; inactive means no such curve, though single readings can be large; an effect the other way counts as inactive or inconclusive.

SMILES | IL1B secr inh | TDP1 cell noCPT | TGFb SMAD3 inh | TDP1 inh | HepG2 viability | TDP1 cell CPT
CCCCCCCC[N+](CCCCCCCC)(CCCCCCCC)CCCCCCCC | nt | nt | nt | i | nt | nt
CCNC(=O)C1(C)CCCN(Cc2ccc(-c3ccccc3)o2)C1 (stereo not drawn) | i | 23.1µM | i | nt | i | 23.1µM
COc1ccc(S(=O)(=O)NCCCN2CCOCC2)c2ccccc12 | i | i | i | i | i | i
CN(Cc1nc(C(c2ccccc2)c2ccccc2)no1)CC1COCCO1 (stereo not drawn) | i | i | i | i | i | i
CCN1C(C(=O)c2ccccc2)=C(NC(=O)c2ccc(Cl)cc2)c2ccccc2S1(=O)=O | nt | ? | i | nt | i | ?
COc1ccc(/C=C2\SC(=S)N(CCC(=O)Nc3cccc(O)c3)C2=O)cc1 | i | ? | i | nt | i | i
COc1cc(OC)c(C2=NOC(C(=O)N3CCCc4ccccc43)C2)cc1Cl (stereo not drawn) | i | ? | i | i | i | 13µM
Cc1cc(/C(N)=N/OC(=O)Nc2ccc(Cl)cc2)no1 | i | i | i | nt | i | i
COc1ccc(C(C)NC(=O)Cc2cccs2)cc1 (stereo not drawn) | i | i | i | i | i | i
CCc1ccc(OC(C)C(=O)Nc2ccc(S(=O)(=O)Nc3nccs3)cc2)cc1 (stereo not drawn) | i | i | i | i | i | i
Oc1ccc(Br)cc1C1C=C(c2ccc3c(c2)OCO3)NC(c2ccc(F)c(Br)c2)N1 (stereo not drawn) | nt | nt | 7.9µM | i | i | nt
O=C1O[C@@H](c2ccccc2)C[C@@H](O)C(=O)CCCc2ccccc21 | i | ? | nt | nt | nt | ?
CCCC[C@H]1COCCS(=O)(=O)N1Cc1cccc(F)c1 | i | 13µM! | i | nt | i | ?
CC(=O)Nc1ccc(S(=O)(=O)N2CCN(c3cc(C(F)(F)F)ccn3)CC2)cc1 | i | 16µM | i | i | i | 18µM
CCN(CC)S(=O)(=O)c1ccc(N2CCOCC2)c(NC(=O)c2ccc(OC)c([N+](=O)[O-])c2)c1 | i | i | i | i | i | i
COc1cccc(-c2nc(-c3ccccn3)no2)c1OC | i | ? | i | i | i | 23µM
Cc1ccc(C(C(=O)NC2CCCCC2)N(Cc2ccco2)C(=O)Cn2cnc3ccccc32)cc1 (stereo not drawn) | i | ? | i | i | i | 18µM
CCOc1cc(/C=C/C(=O)O)ccc1OCCO | i | 18µM | i | i | i | 13µM
O=C(Nc1cccc([N+](=O)[O-])c1)Nc1ccc2c(c1)CCC2 | ? | ? | ? | i | i | 21µM
CCN1CCSc2ccc(C(=O)NCc3ccc(F)cc3)cc21 | nt | nt | i | i | i | nt
O=C(Cc1ccccc1)c1c[nH]c(C(=O)C(Cl)(Cl)Cl)c1 | i | 6.5µM | i | nt | i | 2.9µM
COc1ccc(-c2cc3nc(C)c(CCC(=O)Nc4ccccc4C(C)=O)c(C)n3n2)c(OC)c1 | nt | i | i | i | i | i
C[C@H](CO)N1C[C@H](C)[C@H](CN(C)C(=O)c2ccccc2)Oc2cc(Br)ccc2S1(=O)=O | i | i | i | nt | i | i
Cc1ccc(C)c(CN2C(=O)c3ccccc3S(=O)c3ccc(C(=O)NCCc4ccc(Cl)cc4)cc32)c1 (stereo not drawn) | nt | 7.3µM | ? | i | i | 13µM
Cc1cc(C)nc(Nc2n[nH]c(COc3ccccc3)n2)n1 | i | 18µM | i | i | i | ?
SMILES | IL1B secr inh | TDP1 cell noCPT | TGFb SMAD3 inh | TDP1 inh | HepG2 viability | TDP1 cell CPT
O=C(Nc1ccc(Cl)cc1)Nc1ccc2c(c1)OCO2 | i | i | i | i | i | i
Cc1cc(C)n(-c2ccc(NC(=O)C3CCCCN3C(=O)c3occc3C)cc2)n1 (stereo not drawn) | i | i | i | i | i | ?
N#Cc1ccc(CN2CCN(C(=O)c3ccc(S(=O)(=O)NCc4ccco4)cc3)CC2)cc1 | i | 2.6µM | ? | i | i | 10µM
C[C@H]1CN([C@@H](C)CO)C(=O)Cc2cc(NC(=O)Nc3ccccc3)ccc2O[C@H]1CN(C)Cc1ccccc1 | -72 | 21µM | ? | nt | i | 21µM
COc1ccc(-n2cc(C(=O)NCc3ccccc3Cl)c3ccccc3c2=O)cc1 | nt | i | i | i | i | i
COc1ccc(CN(C)C(=O)c2ccc(OCC(=O)Nc3cccc(C(F)(F)F)c3)c(OC)c2)cc1 | ? | ? | ? | nt | i | ?
Cc1cccc(NC(=O)Nc2ccc([N+](=O)[O-])cc2)n1 | i | i | i | i | i | i
O=C(Nc1cccc(Cl)c1)c1nc[nH]c1C(=O)Nc1ccccc1F | i | 7.31µM | i | nt | i | 4.11µM
COc1cccc(Nc2nc(-c3sc(NC(=O)c4ccco4)nc3C)cs2)c1 | i | 23µM | i | i | i | ?
O=[N+]([O-])c1ccc(N2CCN(C(=S)NCc3ccc(Cl)cc3)CC2)cc1 | nt | 3.66µM | ? | nt | i | 5.8µM
CCCSc1nnc(NC(=O)Nc2ccccc2)s1 | i | 16µM | ? | i | i | ?
COCC(C)n1c(C)cc(C(=O)CSc2nc3ccccc3c(=O)[nH]2)c1C (stereo not drawn) | i | 20.6µM | i | i | i | ?
COC(=O)c1[nH]c(=O)c2ccccc2c1OCc1ccccc1 | i | i | i | i | i | i
COc1cc(-c2nnc(SCCOc3ccccc3)o2)cc(OC)c1OC | nt | 16.4µM | i | i | i | ?
Fc1ccc(NC(=S)N/N=C/c2ccc(F)c(F)c2)c(F)c1 | ? | i | i | i | i | i
COc1ccc(-c2nc(C(=O)NCC3CCCO3)cc3c2[nH]c2ccccc23)cc1 (stereo not drawn) | ? | 2.1µM | i | nt | i | 2.1µM
Cc1sc2ncnc(N3CCCCC3C)c2c1C (stereo not drawn) | i | ? | i | i | i | ?
COc1ccccc1NS(=O)(=O)c1ccc2oc(SC(C)C(=O)N3CCNC3=O)nc2c1 (stereo not drawn) | ? | ? | i | i | i | 15µM
NC(N)=NN=C(c1ccc(F)cc1)c1ccc(C(F)(F)F)cc1 | -104 | 2.3µM | 10µM | nt | i | 2.6µM
CCCCn1nnnc1NCc1ccc(N(CC)CC)cc1 | i | i | i | i | i | ?
CNC(=O)c1[nH]cnc1C(=O)N[C@@H](Cc1ccccc1)C(=O)OCc1ccccc1 | i | ? | i | i | i | 15µM
COc1ccccc1CNC(=S)Nc1ccc(F)cc1 | i | 5.2µM | i | nt | i | i
COc1ccc(NC(=O)Cn2c(=O)oc3cc(S(=O)(=O)N4CCCCCC4)ccc32)cc1OC | nt | 13µM | ? | i | i | 16µM
